Experimental data: PubChem BioAssay AID1159580 (chemical genetic matrix, 2015)
Where “and” joins values, the source holds several entries; their conditions need not be identical. Identical values can stand only once. Screen size: about 5,500 compounds; about 2,000 (36%) were called active. Another 18% or so got no clear call; they are omitted. No stated cut-off is given here; in the data, active means normalized growth mostly below about 0.91 (no sharp cut-off); inconclusive means no clear call, values can overlap the other calls; inactive means mostly above about 0.92. The list shows a part of the results.

Assay: chemical genetic growth profiling, strain panel (AID 1159580);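 further: tested at 20 µM; growth read once vehicle control cultures reached saturation at 30 °C; 1 = growth at the plate median or of vehicle wells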
Details: S. cerevisiae deletion strains, growth OD

Measured: normalized growth

O=C(O)/C=C(\CC(=O)O)C(=O)O
inactive: locus YAL013W, strain DEP1, stronger effect = lower value 0.995 | locus YAL021C, strain ccr4, stronger effect = lower value 0.998 | locus YAL026C, strain drs2, stronger effect = lower value 1 | locus YAL030W, strain snc1, stronger effect = lower value 0.993 | locus YBL061C, strain skt5, stronger effect = lower value 0.994 | locus YBR009C, strain hhf1, stronger effect = lower value 1 | locus YBR021W, strain FUR4, stronger effect = lower value 0.981 | locus YBR023C, strain chs3, stronger effect = lower value 0.992 | locus YBR171W, strain sec66, stronger effect = lower value 0.989 | locus YBR229C, strain ROT2, stronger effect = lower value 0.993 | locus YBR231C, strain swc5, stronger effect = lower value 0.998 | locus YBR279W, strain paf1, stronger effect = lower value 1.01 | locus YCL011C, strain gbp2, stronger effect = lower value 1 | locus YCL016C, strain dcc1, stronger effect = lower value 1.01 | locus YCL029C, strain bik1, stronger effect = lower value 0.968 | locus YCL061C, strain MRC1, stronger effect = lower value 0.987 | locus YCL069W, strain vba3, stronger effect = lower value 1 | locus YCR088W, strain abp1, stronger effect = lower value 0.99 | locus YDL005C, strain med2, stronger effect = lower value 0.98 | locus YDL035C, strain GPR1, stronger effect = lower value 1 | locus YDL040C, strain nat1, stronger effect = lower value 0.985 | locus YDL074C, strain BRE1, stronger effect = lower value 0.998 | locus YDL101C, strain DUN1, stronger effect = lower value 1 | locus YDL134C, strain PPH21, stronger effect = lower value 1.01 | locus YDL185W, strain tfp1, stronger effect = lower value 1 | locus YDL192W, strain arf1, stronger effect = lower value 0.997 | locus YDR001C, strain nth1, stronger effect = lower value 0.995 | locus YDR069C, strain doa4, stronger effect = lower value 1.01 | locus YDR101C, strain arx1, stronger effect = lower value 0.991 | locus YDR137W, strain rgp1, stronger effect = lower value 1.02 | locus YDR159W, strain sac3, stronger effect = lower value 0.96 | locus YDR162C, strain NBP2, stronger effect = lower value 1.05 | locus YDR195W, strain ref2 0.969 | locus YDR297W, strain sur2, stronger effect = lower value 0.996 | locus YDR318W, strain mcm21, stronger effect = lower value 0.981 | locus YDR334W, strain swr1, stronger effect = lower value 0.981 | locus YDR335W, strain msn5, stronger effect = lower value 0.999 | locus YDR388W, stronger effect = lower value 0.973 | locus YDR392W, strain spt3, stronger effect = lower value 0.992 | locus YDR502C, strain sam2, stronger effect = lower value 0.984 | locus YEL003W, strain gim4, stronger effect = lower value 1 | locus YEL037C, strain rad23, stronger effect = lower value 0.994 | locus YEL061C, strain CIN8 (second series), stronger effect = lower value 1 | locus YEL061C, strain CIN8, stronger effect = lower value 0.996 | locus YER015W, strain faa2, stronger effect = lower value 0.998 | locus YER016W, strain bim1, stronger effect = lower value 0.984 | locus YER110C, stronger effect = lower value 0.982 | locus YER111C, strain swi4, stronger effect = lower value 0.991 | locus YER155C, strain BEM2 (second series), stronger effect = lower value 0.983 | locus YER155C, strain BEM2, stronger effect = lower value 0.989 | locus YER167W, strain BCK2, stronger effect = lower value 0.978 | locus YFR010W, strain ubp6, stronger effect = lower value 0.991 | locus YGL078C, strain dbp3, stronger effect = lower value 0.984 | locus YGL086W, strain mad1, stronger effect = lower value 0.987 | locus YGL167C, strain pmr1, stronger effect = lower value 0.986 | locus YGL173C, strain kem1, stronger effect = lower value 0.997 | locus YGL227W, strain vid30, stronger effect = lower value 0.98 | locus YGL240W, strain doc1, stronger effect = lower value 0.974 | locus YGL248W, strain PDE1, stronger effect = lower value 1.03 | locus YGL253W, strain hxk2, stronger effect = lower value 1 | locus YGR135W, strain pre9, stronger effect = lower value 1.02 | locus YGR252W, strain gcn5, stronger effect = lower value 1.03 | locus YHR013C, strain ard1, stronger effect = lower value 0.999 | locus YHR027C, strain rpn1, stronger effect = lower value 0.993 | locus YHR030C, strain SLT2, stronger effect = lower value 0.987 and 1.01 | locus YHR079C, strain IRE1 (second series), stronger effect = lower value 0.968 | locus YHR079C, strain IRE1, stronger effect = lower value 1.01 | locus YHR094C, strain hxt1, stronger effect = lower value 0.968 | locus YHR129C, strain ARP1, stronger effect = lower value 1 | locus YHR142W, strain chs7, stronger effect = lower value 1.01 | locus YHR200W, strain rpn10, stronger effect = lower value 0.991 | locus YIL066C, strain RNR3, stronger effect = lower value 1.01 | locus YIL073C, strain SPO22, stronger effect = lower value 0.952 | locus YIL125W, strain kgd1, stronger effect = lower value 0.979 | locus YIR030C, strain dcg1, stronger effect = lower value 0.97 | locus YJL092W, strain hpr5, stronger effect = lower value 0.994 | locus YJL095W, strain BCK1 (second series), stronger effect = lower value 0.997 | locus YJL095W, strain BCK1, stronger effect = lower value 1.05 and 1 | locus YJL115W, strain asf1, stronger effect = lower value 0.998 | locus YJL129C, strain trk1, stronger effect = lower value 0.996 | locus YJL134W, strain LCB3, stronger effect = lower value 0.993 | locus YJL154C, strain vps35, stronger effect = lower value 0.994 | locus YJL164C, strain tpk1, stronger effect = lower value 1.02 | locus YJL166W, strain qcr8, stronger effect = lower value 0.998 | locus YJL168C, strain set2, stronger effect = lower value 0.969 | locus YJL187C, strain SWE1 (second series), stronger effect = lower value 1.02 | locus YJL187C, strain SWE1, stronger effect = lower value 0.997 | locus YJR043C, strain POL32, stronger effect = lower value 1 | locus YJR066W, strain TOR1, stronger effect = lower value 0.972 | locus YJR075W, strain HOC1, stronger effect = lower value 1.03 | locus YKL009W, strain mrt4, stronger effect = lower value 0.957 | locus YKL068W, stronger effect = lower value 0.981 | locus YKL085W, strain MDH1 (second series), stronger effect = lower value 0.989 | locus YKL085W, strain MDH1, stronger effect = lower value 0.989 | locus YKL160W, strain elf1, stronger effect = lower value 0.993 | locus YKR001C, strain vps1, stronger effect = lower value 0.956 | locus YKR026C, strain gcn3, stronger effect = lower value 0.993 | locus YKR091W, strain srl3, stronger effect = lower value 0.999 | locus YLL001W, strain dnm1, stronger effect = lower value 1.01 | locus YLL026W, stronger effect = lower value 0.988 | locus YLL041C, strain sdh2, stronger effect = lower value 1 | locus YLR027C, strain aat2, stronger effect = lower value 0.996 | locus YLR039C, strain RIC1, stronger effect = lower value 1.02 | locus YLR058C, strain SHM2, stronger effect = lower value 1.01 | locus YLR102C, strain apc9, stronger effect = lower value 0.974 | locus YLR113W, strain HOG1, stronger effect = lower value 1.01 | locus YLR221C, strain rsa3, stronger effect = lower value 0.976 | locus YLR258W, strain gsy2, stronger effect = lower value 0.986 | locus YLR262C, strain YPT6 (second series), stronger effect = lower value 1.01 | locus YLR262C, strain YPT6, stronger effect = lower value 1.02 | locus YLR268W, strain sec22, stronger effect = lower value 0.977 | locus YLR320W, strain mms22, stronger effect = lower value 0.982 | locus YLR330W, strain CHS5, stronger effect = lower value 0.99 | locus YLR342W, strain FKS1 (second series), stronger effect = lower value 0.99 | locus YLR342W, strain FKS1, stronger effect = lower value 0.987 | locus YLR357W, strain rsc2, stronger effect = lower value 0.991 | locus YLR370C, strain arc18, stronger effect = lower value 0.997 | locus YLR371W, strain rom2, stronger effect = lower value 0.972 | locus YLR384C, strain iki3, stronger effect = lower value 0.984 | locus YLR418C, strain cdc73, stronger effect = lower value 1.01 | locus YML016C, strain PPZ1, stronger effect = lower value 0.986 | locus YML032C, strain rad52, stronger effect = lower value 0.986 | locus YML120C, strain ndi1, stronger effect = lower value 1 | locus YML124C, strain tub3, stronger effect = lower value 0.97 | locus YMR058W, strain fet3, stronger effect = lower value 0.997 | locus YMR078C, strain ctf18, stronger effect = lower value 0.975 | locus YMR125W, strain sto1, stronger effect = lower value 0.997 | locus YMR129W, stronger effect = lower value 0.996 | locus YMR205C, strain PFK2, stronger effect = lower value 1.01 | locus YMR223W, strain ubp8, stronger effect = lower value 0.996 | locus YMR231W, strain pep5, stronger effect = lower value 0.967 | locus YMR307W, strain GAS1, stronger effect = lower value 1.06 | locus YNL067W, strain RPL9B, stronger effect = lower value 1.03 | locus YNL071W, strain lat1, stronger effect = lower value 1 | locus YNL128W, strain TEP1, stronger effect = lower value 1 | locus YNL153C, strain GIM3, stronger effect = lower value 1.04 | locus YNL183C, strain NPR1, stronger effect = lower value 0.979 | locus YNL209W, strain ssb2, stronger effect = lower value 1 | locus YNL233W, strain BNI4, stronger effect = lower value 1.02 | locus YNL248C, strain rpa49, stronger effect = lower value 0.995 | locus YNL250W, strain rad50, stronger effect = lower value 0.982 | locus YNL271C, strain bni1, stronger effect = lower value 0.972 | locus YNL298W, strain CLA4, stronger effect = lower value 0.978 | locus YNL307C, strain MCK1, stronger effect = lower value 0.982 | locus YNL322C, strain KRE1 (second series), stronger effect = lower value 0.99 | locus YNL322C, strain KRE1, stronger effect = lower value 0.998 | locus YNR049C, strain mso1, stronger effect = lower value 0.992 | locus YNR052C, strain pop2, stronger effect = lower value 0.971 | locus YOL006C, strain TOP1, stronger effect = lower value 0.969 | locus YOL012C, strain htz1 0.984 | locus YOL147C, strain pex11, stronger effect = lower value 0.986 | locus YOR001W, strain rrp6, stronger effect = lower value 0.969 | locus YOR061W, strain CKA2, stronger effect = lower value 0.988 | locus YOR069W, strain VPS5, stronger effect = lower value 0.989 | locus YOR070C, strain gyp1, stronger effect = lower value 0.981 | locus YOR080W, strain dia2, stronger effect = lower value 0.985 | locus YOR083W, strain WHI5, stronger effect = lower value 1.01 | locus YOR106W, strain vam3, stronger effect = lower value 1.01 | locus YOR136W, strain idh2, stronger effect = lower value 0.98 | locus YOR144C, strain elg1, stronger effect = lower value 0.984 | locus YOR184W, strain ser1, stronger effect = lower value 0.999 | locus YOR231W, strain MKK1, stronger effect = lower value 1.05 | locus YOR265W, strain rbl2, stronger effect = lower value 0.995 | locus YOR270C, strain vph1, stronger effect = lower value 1.04 | locus YOR290C, strain snf2, stronger effect = lower value 0.964 | locus YOR316C, strain cot1, stronger effect = lower value 0.97 | locus YPL051W, strain arl3, stronger effect = lower value 0.989 | locus YPL055C, strain LGE1, stronger effect = lower value 1.03 | locus YPL078C, strain atp4, stronger effect = lower value 1 | locus YPL106C, strain sse1, stronger effect = lower value 0.997 | locus YPL240C, strain hsp82, stronger effect = lower value 0.996 | locus YPL241C, strain CIN2, stronger effect = lower value 0.993 | locus YPL256C, strain CLN2, stronger effect = lower value 1 | locus YPR119W, strain clb2, stronger effect = lower value 0.957 | locus YPR141C, strain kar3, stronger effect = lower value 0.975 | locus YPR163C, strain tif3, stronger effect = lower value 0.984 | locus YPR167C, strain met16, stronger effect = lower value 0.951 | strain wtn01, stronger effect = lower value 0.954
